Tests used:
Experiment in all cases: PBM binding z-score (relative to random genomic background probes); higher = stronger binding; sequences stand for … in GC…GCGATTGACAGCGTAGAATGAAGG
[1] = tested on: FXR:RXRa (NR concentration 270 nM, RXRa partner concentration 90 nM)
Method in brief: (§1)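 Probes were double-stranded and carried 34-nt variable regions with direct-repeat seeds, single-nucleotide variants, half-site ablations and random human genomic background sequences, printed on custom Agilent 4×180K protein-binding microarrays. Arrays were incubated 1 h with ligand-free nuclear receptor dimers in PBS pH 7.4, 2% milk, 0.02% Triton X-100, 1 mM DTT, 0.2 mg/mL BSA and 0.4 mg/ml salmon testes DNA. Antibodies against each partner (one per run) detected binding, and scanned fluorescence was regression-normalized. Binding z-scores use the random background probes as reference.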

[2] = tested on: LXRa:RXRa (NR concentration 270 nM, RXRa partner concentration 90 nM)
Method in brief: as §1

[3] = tested on: LXRa homodimer (NR concentration 270 nM)
Method in brief: as §1

[4] = tested on: LXRb:RXRa (NR concentration 270 nM, RXRa partner concentration 90 nM)
Method in brief: as §1

[5] = tested on: LXRb homodimer (NR concentration 270 nM)
Method in brief: as §1

[6] = tested on: PPARa:RXRa (NR concentration 270 nM, RXRa partner concentration 90 nM)
Method in brief: as §1

[7] = tested on: PPARg:RXRa (NR concentration 180 nM, RXRa partner concentration 90 nM)
Method in brief: as §1

[8] = tested on: PPARg:RXRa 270nM:90nM, anti-RXR (NR concentration 270 nM, RXRa partner concentration 90 nM)
Method in brief: as §1

[9] = tested on: PPARg:RXRa 30nM:10nM, anti-RXR (NR concentration 30 nM, RXRa partner concentration 10 nM)
Method in brief: as §1

[10] = tested on: PPARg:RXRa 90nM:30nM, anti-RXR (NR concentration 90 nM, RXRa partner concentration 30 nM)
Method in brief: as §1

[11] = tested on: PPARg:RXRa DBDmut IVT, anti-RXR (DBD mutation: RXRa K156A/R161A, NR concentration 270 nM, RXRa partner concentration 90 nM)
Method in brief: as §1

[12] = tested on: PPARg:RXRa IVT, anti-PPARg (NR concentration 270 nM, RXRa partner concentration 90 nM)
Method in brief: as §1

[13] = tested on: PPARg DBDmut:RXRa IVT, anti-PPARg (DBD mutation: PPARg1 K132A/R137A, NR concentration 270 nM, RXRa partner concentration 90 nM)
Method in brief: as §1

[14] = tested on: PPARg DBDmut IVT, anti-PPARg (DBD mutation: PPARg1 K132A/R137A, NR concentration 270 nM)
Method in brief: as §1

[15] = tested on: PPARg homodimer (NR concentration 180 nM)
Method in brief: as §1

[16] = tested on: PXR:RXRa (NR concentration 270 nM, RXRa partner concentration 90 nM)
Method in brief: as §1

[17] = tested on: PXR homodimer (NR concentration 270 nM)
Method in brief: as §1

[18] = tested on: RARa:RXR (NR concentration 270 nM, RXRa partner concentration 90 nM)
Method in brief: as §1

[19] = tested on: RARa homodimer (NR concentration 270 nM)
Method in brief: as §1

[20] = tested on: RARb:RXRa (NR concentration 270 nM, RXRa partner concentration 90 nM)
Method in brief: as §1

Sequence | PBM binding z-score [1] | PBM binding z-score [2] | PBM binding z-score [3] | PBM binding z-score [4] | PBM binding z-score [5] | PBM binding z-score [6] | PBM binding z-score [7] | PBM binding z-score [8] | PBM binding z-score [9] | PBM binding z-score [10] | PBM binding z-score [11] | PBM binding z-score [12] | PBM binding z-score [13] | PBM binding z-score [14] | PBM binding z-score [15] | PBM binding z-score [16] | PBM binding z-score [17] | PBM binding z-score [18] | PBM binding z-score [19] | PBM binding z-score [20]
CCTCGGAGGACAGAGGGTCAGAGCTGTCCGCTTT | 0.828 | 0.75 | -0.594 | 0.328 | -1.2 | 1.2 | -0.24 | 0.834 | -0.79 | -0.115 | -0.421 | 0.141 | -1.61 | -1.81 | 0.33 | 0.62 | -0.49 | 1.14 | -0.305 | 2.22
CGAACGAGGGCATGTGTTGATAGCAAATGCCGAT | 0.387 | 0.273 | -0.286 | 0.11 | -0.807 | 1.05 | 1.15 | 1.14 | 0.0411 | 0.632 | 2.61 | 1.67 | 0.15 | -0.912 | 0.123 | 0.241 | -0.168 | 0.367 | 0.149 | 1.81
GCCAGCAGGCCATTTGGGTCACTCAATGACGGGC | 0.0652 | -0.0507 | -0.664 | -0.289 | -1.29 | 1.02 | 0.451 | 0.16 | -0.483 | -0.357 | 0.295 | 1.48 | -0.593 | -1.66 | -0.218 | 0.499 | 0.123 | 0.783 | -1.21 | 1.49
AGTCAAAGTTCACTAGGTAACGTAGGATTCAGCT | 5.02 | 4.93 | 3.02 | 2.92 | 0.939 | 4.65 | 7.24 | 6.38 | 3.58 | 5.79 | 2.76 | 4.99 | 0.535 | 0.509 | 2.04 | 3.89 | 2.85 | 2.82 | 0.778 | 4.83
CCTCCTGGGCCATTCAGAGGTCATTGATCATATG | 2.62 | 4.24 | 6.14 | 3.46 | -0.028 | 3.23 | 0.59 | 1.78 | 0.334 | 0.958 | 0.035 | 1.4 | -0.946 | -1.05 | 2.13 | 4.87 | 2.7 | 4.93 | 0.138 | 3.04
TCCGCTAGGTCAGTTGGTCAGCTAACGAGCTGCC | 1.2 | 0.833 | -0.36 | 0.472 | -0.0467 | 1.57 | 0.233 | 1.55 | 1.2 | 1.49 | 2.32 | 2.55 | -0.0326 | -0.848 | 0.175 | 0.233 | -0.744 | 0.687 | -0.7 | 3.44
TAGCCTACGTCATTCAGGGGCCAGTATAGAAAGC | -0.632 | -0.447 | -0.497 | 0.157 | -0.0304 | -0.0175 | 0.374 | -0.279 | -0.505 | -0.468 | -0.459 | -0.0447 | 0.682 | 0.371 | 0.00959 | -0.22 | -0.62 | -0.258 | -0.456 | 0.27
CAAACTAGGTCAAGGTCAAAGTCGGTTTGTGCCA | 6.65 | 5.95 | 4.23 | 4.67 | 1.63 | 6.12 | 9.81 | 8.12 | 7.05 | 8.27 | 8.86 | 8.63 | 3.11 | 0.796 | 3.64 | 5.25 | 2.25 | 5.33 | 2.13 | 5.19
CGTACAAGGTCAATGCTAGGTCAGTGAAAGCATT | 7.34 | 6 | 2.7 | 4.55 | 1.54 | 5.5 | 5.12 | 5.6 | 2.08 | 4.22 | 4.05 | 4.92 | 0.909 | 0.378 | 5.84 | 5.07 | 2.03 | 6.46 | 2.18 | 5.33
GCTATTAGTTGAAAGGGCAACTGAATGATTCTCG | 0.614 | 0.896 | 0.18 | 1.1 | 0.073 | 2.51 | 2.65 | 4.03 | 2.6 | 4.54 | 0.54 | 1.04 | 0.18 | 0.595 | 1.34 | 0.933 | 0.252 | 1.68 | 0.584 | 2.1
GCGACTGGGGCATCAGCAGGTTACCACAACTTAA | -0.0917 | -0.185 | -0.291 | 0.725 | -0.793 | 0.935 | 0.922 | 1.13 | -0.162 | -0.0671 | 3.58 | 3.42 | -0.499 | -0.426 | 0.249 | 0.125 | -0.569 | 0.565 | -0.456 | 0.902
CGTCCAAGGTCAATGCTAGGTCAGTGCAAGCATT | 6.7 | 5.58 | 2.83 | 4.07 | 0.975 | 4.94 | 3.6 | 4.26 | 0.996 | 3.23 | 3.46 | 3.77 | -0.816 | -0.276 | 4.69 | 4.69 | 1.57 | 5.52 | 1.48 | 5.25
GCCTATAGGTAATACAAGGTGAAAGTCCGATTGT | 2.26 | 2.68 | -0.0258 | 0.783 | -0.465 | 1.28 | 0.667 | 0.826 | 0.0563 | 0.57 | 1.99 | 1.53 | 0.858 | 0.233 | 0.234 | 0.642 | 0.00334 | 0.994 | -0.186 | 0.666
CGTCAAAGTTCCAGGTAACGTAACAGAAAGCAGC | -0.0989 | -0.25 | -0.161 | 0.0165 | 0.0494 | 0.154 | 0.501 | 0.0886 | -0.125 | 0.0621 | 0.434 | 0.748 | -0.578 | 0.351 | 0.169 | 0.0635 | -0.218 | 0.268 | 0.632 | 0.351
